Rows were chosen to be rich in hits. Some 7.3% of all compounds tested hit in one or more screens of this group.
SMN2 splice enh: qHTS Assay for Enhancers of SMN2 Splice Variant Expression | HEK293 SMN2-luciferase splicing reporter, luminescence, 30-36 h | Potency, µM (highest dose often 46.1 µM), for the others: at the top dose activity change, positive = activation, most hits filed as activators | actives 2.8% (n = 210,000); further: % of control where 0% means no effect; nearly all actives have a fitted effect of over 55% in size
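HEK293 cells carry an SMN2 minigene-luciferase reporter in which exon 7 inclusion puts luciferase in frame. Cells were seeded at 2000 cells/well, attached for 10-12 hours, then exposed to compounds for 30-36 hours at 37C before ONE-Glo luminescence.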
FLuc counter: qHTS profiling assay for firefly luciferase inhibitor/activator using purifed enzyme and Km concentrations of substrates (counterscreen for miR-21 project) | Luciferin 4-monooxygenase (Photinus pyralis), P08659 | purified FLuc, Km substrates, luminescence inhibition | Potency, µM (highest dose often 57.5 µM), inactives show at the top dose activity change, negative = inhibition, most hits filed as inhibitors | actives 6.9% (n = 360,000);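 further: plate controls were vehicle for no effect and reference inhibitor for full effect; nearly all actives have a fitted effect of over 55% in size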
Target sequence (P08659 whole entry, looked up): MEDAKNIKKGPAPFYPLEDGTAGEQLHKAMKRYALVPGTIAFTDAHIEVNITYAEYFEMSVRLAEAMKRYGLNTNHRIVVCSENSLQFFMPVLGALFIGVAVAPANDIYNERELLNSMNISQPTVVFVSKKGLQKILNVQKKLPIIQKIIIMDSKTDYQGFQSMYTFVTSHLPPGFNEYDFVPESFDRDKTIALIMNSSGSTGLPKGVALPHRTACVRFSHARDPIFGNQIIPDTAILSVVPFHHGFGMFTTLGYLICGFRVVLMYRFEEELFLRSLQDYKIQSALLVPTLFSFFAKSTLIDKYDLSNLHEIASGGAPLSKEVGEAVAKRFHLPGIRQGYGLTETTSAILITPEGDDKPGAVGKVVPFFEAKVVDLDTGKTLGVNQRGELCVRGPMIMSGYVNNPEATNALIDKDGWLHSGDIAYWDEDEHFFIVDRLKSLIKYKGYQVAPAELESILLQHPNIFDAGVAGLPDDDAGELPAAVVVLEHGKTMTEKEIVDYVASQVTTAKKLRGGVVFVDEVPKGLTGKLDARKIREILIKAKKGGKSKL
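Purified P. pyralis luciferase, 10 nM final, with Km-level 10 uM D-luciferin and 10 uM ATP in 50 mM Tris acetate pH 7.5, 10 mM Mg acetate, 0.01% Tween-20, 0.05% BSA; 6-point qHTS titration about 60 µM downward; luminescence read.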
Rab9 promoter act: qHTS Assay for Rab9 Promoter Activators. Huh7 Rab9 promoter-luciferase reporter, luminescence, 24 h. Potency, µM (doses to about 9.22 µM), for the others: at the highest dose activation, negative = inhibition, most hits filed as activators. actives 2.8% (n = 320,000). AID 485297, 2010; further: % of control where 0% means no effect; nearly all actives have a fitted effect of over 60% in size
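Quantitative HTS format; Huh7 Rab9-luciferase reporter cells (1500/well) receive compound 2 h post-plating, incubate 24 h at 37 °C, then get luciferase reagent for 10 min before luminescence reading.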
KinaseGlo FLuc: Counterscreen for Luciferase (Kinase-Glo TM) Inhibition. Luciferin 4-monooxygenase (Photuris pensylvanica), Q27757. Kinase-Glo luciferase, ATP luminescence, 8 min. Potency, µM (highest dose often 38.3 µM), for the others: top-dose activity change, negative = inhibition, actives largely listed as inhibitors. actives 0.28% (n = 200,000). AID 1379, 2008; further: on the % scale 0 is the no-effect control and ±100 the full control effect; nearly all actives have a fitted effect of over 60% in size
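Inhibition of Kinase-Glo luciferase light generation was assessed at 10 uM ATP in pH 7.2 imidazole buffer, with luminescence measured after eight minutes at ambient temperature.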
ELG1 genotox: qHTS screen for small molecules that induce genotoxicity in human embryonic kidney (HEK293T) cells expressing luciferase-tagged ELG1; actives 1.3% (n = 330,000); Potency, µM (series often up to 46 µM), for the others: at the top dose activity change, positive = activation, hits mostly activators; HEK293T ELG1-luciferase reporter, luminescence, 16 h; further: % of control where 0% means no effect; nearly all actives have a fitted effect of over 60% in size
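Quantitative HTS format in 1536-well plates. HEK293T ELG1-luciferase reporter cells receive test compound and are incubated 16 hr at 37 °C, 5% CO2; ONE-Glo added, 30 min room temperature, then luminescence read.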
NPC1 promoter act: qHTS Assay for NPC1 Promoter Activators. Huh7 NPC1 promoter luciferase reporter, 24 h. Potency, µM (titrated, usually from 9.22 µM), for the others: at the top dose activation, hits mostly activators. actives 2.4% (n = 320,000); further: % of control where 0% means no effect; nearly all actives have a fitted effect of over 60% in size
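Quantitative HTS used a cell-based reporter: Huh7 cells stably bearing the NPC1 promoter upstream of luciferase were treated with compounds for 24 h, and promoter activation was read as luminescence.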
* marks the source's active call; other numbers are inactive results; u = inconclusive; x = no result given; [ ] = another dose, or the depositor's remark. The call rests on the fitted dose curve; in most records, active means well fitted curve in the direction sought with a large enough effect; inconclusive means small, poorly fitted or top-dose-only effect, or another doubt; inactive means no such curve, though single readings can be large; an effect the other way counts as inactive or inconclusive. Potency means the concentration at half of the fitted maximal effect.

SMILES | SMN2 splice enh | FLuc counter | Rab9 promoter act | KinaseGlo FLuc | ELG1 genotox | NPC1 promoter act
Nc1ncnc(NCc2ccc(F)cc2)c1[N+](=O)[O-] | -15% | 0% | -2% | -2% | -16% | -2%
O=C(CN1CCC(c2nc3ccccc3[nH]2)CC1)Nc1ccc2c(c1)OCO2 | 18% | 3%[2.3 µM] | 5% | 1% | -5% | -2%
COC(=O)C1CCN(C(=O)CCCOc2ccccc2)CC1 | x | 4.8µM* | 2.2µM* | -7% | 2.6µM* | u
O=C(Cc1ccccc1)N/N=C/c1ccc2cccc(O)c2n1 | x | 19µM* | -3% | -1% | 0% | 0%
COc1ccc(NC(=O)c2ccc3c(c2)OCO3)cc1[N+](=O)[O-] | u | u | 3.2µM* | 2% | u | 2.8µM*
O=C(Nc1ccccc1)c1ncoc1-c1ccc(Cl)cc1 | x | u | 19% | x | 9% | 23%
COc1ccccc1C(=O)N1CCN(Cc2cn[nH]c2-c2ccc(F)cc2F)CC1 | x | 1% | -5% | 3% | 0% | 1%
Oc1ccc(Cl)cc1C1=NNC(c2cccs2)C1 (stereo not given) | x | u | 7% | x | -16% | -5%
COCCNC(=O)C1CCN(Cc2cc3ccccc3n2Cc2ccc(C)cc2)CC1 | x | -3% | x | x | x | x
Cc1ccc(C)c(NC(=O)Cn2ccn(-c3ccc4c(c3)OCO4)c(=O)c2=O)c1 | x | 2% | 0% | x | 3% | -2%
CCOc1cccc2c1OC(c1cc(OC)c(OC)c(OC)c1)N1N=C(c3ccc(C)o3)CC21 (stereo not given) | u | 3µM* | 25% | 1% | u | 21%
Nc1nnnn1/N=C/C(Br)=C/c1ccccc1 | -4% | u | -25% | 0% | u | -20%
CC(C)C(C(=O)O)N1C(=O)/C(=C/c2cccn2C)SC1=S (stereo not given) | -6% | 21µM* | 3% | -3% | 2% | 1%
COC1=C(Nc2ccc(O)cc2)C(=O)c2ccccc2C1=O | -18% | u | 3% | -17% | 1% | 13%
O=C1c2ccccc2C(=O)C1c1nccc2ccccc12 | 0.63µM* | 0.15µM* | 1.3µM* | 8.9µM* | 0.082µM* | 3.2µM*
COc1cc(SC)ccc1C(=O)Nc1nc2ccccc2[nH]1 | x | 0.014µM* | -43% | x | -17% | -32%
Cc1ccc(NC(=O)CCn2nnc3ccccc32)c(C)c1 | x | 2% | -1% | -4% | -4% | -5%
O=C(N/N=C/c1ccccc1)c1ccco1 | x | 13µM* | 3.2µM* | x | u | u
C/C(=N\Nc1nc2c(s1)CCCC2)c1ccc(Cl)cc1 | -22% | 19µM* | 19% | 0% | u | -2%
Cc1ncc([N+](=O)[O-])n1CCOC(=O)NC(Nc1ccc(F)cc1)C(Cl)(Cl)Cl (stereo not given) | x | 1% | -2% | x | -2% | -6%
O=C(NN=C1C2CC3CC(C2)CC1C3)c1ccccc1O | x | 17µM* | -3% | x | -3% | -8%
Nc1ccccc1Nc1ccncc1[N+](=O)[O-] | -12% | 3% | 9% | -4% | 3% | 0%
Cc1sc2ncnc(NCC(c3ccccc3)N(C)C)c2c1C (stereo not given) | x | -1% | -11% | x | -2% | 2%
CC(=O)c1ccc(NC(=O)c2ccc3snnc3c2)cc1 | x | u | 4µM* | x | 15µM* | 4.5µM*
CCOC(=O)N1CCC(N2CC34C=CC(O3)C(C(=O)Nc3ccc(F)cc3)C4C2=O)CC1 (stereo not given) | 3% | 1% | -29% | 14% | 1% | -4%
O=C(Nc1cccc(Cl)c1)Nc1ccc2nccnc2c1 | x | 19µM* | 2.2µM* | x | -2% | 2.8µM*

From PubChem BioAssay
